Assay results from PubChem BioAssay AID2315 (National Center for Advancing Translational Sciences (NCATS), 2010).
About 27,000 (9.3%) of roughly 290,000 compounds were called active. The entries come from a sample that favours actives as a whole. Values without a mark were called inactive. Cut-off read from the data, not from the text of the source: active = inhibition mostly above about 28% (no sharp cut-off); inactive = mostly below about 43%.

Assay: A qHTS for Small Molecule Inhibitors of Shiga Toxin; note: 0% is about no effect
Conditions: Vero cells, Shiga toxin protein synthesis inhibition reporter; at 38.7 µM, stronger effect = higher value
`COc1ccc(N2CCN(C(=O)CSc3ncnc4c3cnn4-c3ccc(OC)cc3)CC2)cc1` showed an inhibition of -9.91%. `NNC(=O)c1nnn(-c2nonc2N)c1CN1CCCC1` gave an inhibition of -1.91%. Molecule `COc1ccc(OC)c(NC(=O)c2cccc(S(=O)(=O)N3CCN(C(C)=O)CC3)c2)c1` has an inhibition of 1.91%. `CC(=O)N1c2ccc(S(=O)(=O)N3CCC(C(=O)NC4CCCCC4C)CC3)cc2CC1C` (configuration not stated) showed an inhibition of -11.2%. Work on `O=C(O)c1ccc(S(=O)(=O)N2CCC(Cc3ccccc3)CC2)cc1` yielded an inhibition of -10.1%. `Cc1ccc(CSCC2Nc3ccc(C(=O)N4CCN(c5ccc(F)cc5)CC4)cc3NC2=O)cc1` (configuration not stated) gave an inhibition of 13.1%. Molecule `Cc1cc(CNC(=O)C2CCC(=O)N(CCc3ccc(Cl)cc3)C2)no1` (configuration not stated) has an inhibition of -7.54%. In the case of `O=C(CN1C(=O)COc2ccc(Cl)cc21)Nc1ccc(N2CCOCC2)cc1`, the inhibition is reported as -16.6%. In the case of `COC(=O)c1sc(N2CCN(Cc3ccccc3)CC2)nc1N`, the inhibition is reported as -8.35%. In the case of `CN(C)c1nc(=Nc2cccc(Cl)c2)ss1`, the inhibition is reported as 77% (active). `O=C(Nc1ccncc1)c1c(F)cccc1F` gave an inhibition of -10.9%. `CCOc1cc(-c2cc(-c3ccc(NC(C)=O)cc3)nc(N)c2C#N)ccc1O` gave an inhibition of -1.91%. With `COc1cc(/C=N/O)ccc1OCc1ccc([N+](=O)[O-])cc1` the inhibition was 82.1% (active). `CC1=C(C(=O)OCC2CCCCC2)C(c2ccc(F)cc2)NC(=O)N1` (configuration not stated) gave an inhibition of -7.87%. `O=C1CCCN2N=C(SCC(=O)Nc3ccc(Br)cc3)SC2=N1` gave an inhibition of -4.09%. Molecule `COc1ccc(CCNC(=O)CS(=O)(=O)Cc2nc(-c3ccc(C)cc3)oc2C)cc1OC` has an inhibition of 3.34%. `O=S(=O)(Nc1ccccc1)c1ccc(NS(=O)(=O)c2cccs2)cc1` showed an inhibition of -2.44%. `CCOc1ccc(NC(=S)N2CCC(NC(=O)c3ccccc3)CC2)cc1` gave an inhibition of -10.8%. Work on `O=C(NNC(=O)c1ccco1)Nc1ccccc1` yielded an inhibition of 8.84%. `COc1ccccc1C1/C(=C(/O)c2ccc(OC(C)C)cc2)C(=O)C(=O)N1c1cc(C)on1` (configuration not stated) showed an inhibition of -22.9%. In the case of `Cc1cccc([C@@H]2[C@@H]3C(=O)N(Cc4ccccc4)C(=O)[C@@H]3[C@]3(C)C(=O)N(c4ccc(Br)cc4)C(=O)N23)c1`, the inhibition is reported as 10.9%. `CCc1ccc(N(C(=O)c2csnn2)C(C(=O)NC2CCCCC2)c2ccncc2)cc1` (configuration not stated) showed an inhibition of 32.9%. `Cc1cccc(N2CCN(C(=O)CCS(=O)(=O)c3ccc4c(c3)NC(=O)C(C)S4)CC2)c1C` (configuration not stated) showed an inhibition of -11.3%. Work on `Cn1c(=NC(=O)c2ccc3c(c2)OCCO3)sc2cc(S(C)(=O)=O)ccc21` yielded an inhibition of 2.16%. With `Cc1nc2sc(C(=O)c3ccccc3)c(N)c2c2c1CCCC2` the inhibition was 18.1% (active). For `COc1ccc(NC(=O)N2CCC3(CC2)OCCO3)c(OC)c1`, the inhibition was 13.6%. Molecule `COc1ccc(CNC(=O)CN(C(=O)c2csnn2)c2cnc3ccccc3c2)cc1` has an inhibition of -8.3%. For `COc1ccc2nc(C)cc(Nc3cccc(C(=O)O)c3)c2c1`, the inhibition was -3.88%. For `CCOc1ccc2nc(N(CCN(C)C)C(=O)c3ccc4ccccc4c3)sc2c1`, the inhibition was 25.9%. With `Cc1ccc(NC(=O)c2c(NC(=O)CCC(=O)O)sc3c2CCCCC3)cc1` the inhibition was 42.9% (active). `O=C1CCNCCN1[C@H](CO)Cc1ccccc1` gave an inhibition of -8.58%. For `COCC1CCN(C(=O)C2CCC(=O)N(CC3CCCCC3)C2)CC1` (configuration not stated), the inhibition was 19.8%. `CC(=O)c1ccc(NC(=O)CCNS(=O)(=O)c2cc(Br)cnc2N)cc1` showed an inhibition of -8.28%. Molecule `O=S1(=O)CCO[C@H]2Cc3ccccc3[C@H]2N1Cc1ccccc1` has an inhibition of -2.08%. Work on `S=C(NCc1ccc2c(c1)OCO2)NCc1ccco1` yielded an inhibition of 53.2%. Molecule `CCOc1ccc(C2C(C#N)=C(N)N(N(C)C)C3=C2C(=O)CCC3)cc1` (configuration not stated) has an inhibition of -5.92%. For `COc1ccc(CN2CCC(n3nccc3NC(=O)CCCc3ccccc3)CC2)cc1C`, the inhibition was -2.11%. For `COc1cc(/C=N/NC(=O)c2ccoc2C)ccc1OCCN1CCCCC1`, the inhibition was 29.5%. With `CC(Cc1cccs1)NC(=O)NC1CCCCC1` (configuration not stated) the inhibition was 35.2%. `O=C(Cc1ccsc1)N1CCN(S(=O)(=O)c2cc(C(F)(F)F)cc(C(F)(F)F)c2)CC1` gave an inhibition of -17.3%. With `CCn1cc(/C=C(\NC(=O)c2ccc(C)cc2)C(=O)NCCN2CCOCC2)c2ccccc21` the inhibition was 1.24%. With `COc1ccccc1NC(=O)c1ccc(C)s1` the inhibition was 73.7% (active). In the case of `COc1cc(C(C(=O)NC2CCCC2)N(Cc2ccccc2)C(=O)c2snc(C(N)=O)c2N)ccc1O` (configuration not stated), the inhibition is reported as -1.22%. With `C=CCc1c(C)nc2cc(-c3ccccc3)[nH]n2c1=O` the inhibition was 45.5% (active). For `Cc1ccc(C(=O)NC(=S)Nc2ccccc2C)cc1`, the inhibition was 97.5% (active). Molecule `O=C(CN1C(=O)COc2ccc(Cl)cc21)N1CCOCC1` has an inhibition of -1.98%. With `O=C(/C=C/c1ccc([N+](=O)[O-])o1)NNC(=O)c1ccc(F)cc1` the inhibition was 120% (active). For `COc1ccc(/C=C/c2nnc(NC(=O)C(C)C)s2)cc1`, the inhibition was 42.3% (active). In the case of `COc1ccc(C(=S)Nc2ccccc2)cc1`, the inhibition is reported as 62.5% (active). With `CCOc1ccc2c(c1)c(=O)c(S(=O)(=O)c1ccc(C)cc1)cn2CC` the inhibition was -4.36%. Molecule `CCN(CC)CCCNC(=O)c1cn(C)c2ccc(S(=O)(=O)N(C)C3CCCCC3)cc2c1=O` has an inhibition of -11.8%. `CCCn1c(C(C)Nc2nc(-c3ccc(C)cc3)cs2)nc2cc(Cl)c(N3CCCCC3)cc21` (configuration not stated) showed an inhibition of -1.11%. In the case of `CC(N=Cc1nc(-c2ccccc2)oc1O)c1ccccc1` (configuration not stated), the inhibition is reported as 54.4% (active). `O=[N+]([O-])c1cnc2ccc3ccccc3c2c1` gave an inhibition of 27.3%. With `Cc1cccc(C(=O)Nc2ccc(Oc3cnccn3)cc2)c1` the inhibition was 57.2% (active). In the case of `COCCN1CCN(C(=O)c2cc(COc3ccc(F)cc3Cl)on2)CC1`, the inhibition is reported as -23.4%. Molecule `CCCn1c(CCNc2nc(-c3ccc(OC)cc3)cs2)nc2ccccc21` has an inhibition of 20.9%. In the case of `Clc1c(OCCCn2ccnc2)ccc2ccccc12`, the inhibition is reported as 17.6%. `COc1ccc(NC(=O)C(C)N2c3cccc4cccc(c34)S2(=O)=O)c(OC)c1` (configuration not stated) showed an inhibition of -11.7%. `COc1ccc(CNC(=O)C(C)n2nc(C)c3c(C)n(-c4ccccc4)nc3c2=O)c(OC)c1` (configuration not stated) showed an inhibition of -6.6%. For `CC1CCCN(CC(=O)Nc2cc(Cl)ccc2Oc2ccccc2)C1` (configuration not stated), the inhibition was 0.789%. `O=C(c1cccc(-n2cccc2)c1)N1CCN(S(=O)(=O)c2ccc(F)cc2)CC1` gave an inhibition of -1.04%. For `COc1ccc(CCC(C)N2CCc3ccccc3C2)cc1` (configuration not stated), the inhibition was -6.15%. `CCn1c(SCC(=O)Nc2nccs2)nnc1-c1ccncc1` gave an inhibition of -7.47%. Work on `O=C(Nc1ccc(F)cc1)C(=O)c1cn(CC(=O)N2CCOCC2)c2ccccc12` yielded an inhibition of 15.3%. For `O=C(NCc1cccc(Cl)c1)C1CCN(c2nnc(N3CCCC3=O)s2)CC1`, the inhibition was -4.8%. For `Cc1ccccc1NC(=O)CSc1ccc2nnc(-c3ccccn3)n2n1`, the inhibition was 15.7%. For `O=C(O)CS/C(=C\c1ccc(F)cc1)c1nc2ccccc2s1`, the inhibition was 121% (active). `COc1ccc(-c2cc(=O)oc3cc(OC(C)C(=O)Nc4ccc(CN5CCOCC5)cc4)ccc23)cc1` (configuration not stated) showed an inhibition of -3.54%. With `Cc1ccc(C(=O)N2CCC(n3nccc3NC(=O)Nc3cccc(F)c3)CC2)cn1` the inhibition was -8.38%. In the case of `CCn1nnnc1SCC(=O)Nc1ccc(N(C)C)cc1`, the inhibition is reported as 44.2% (active). With `COc1ccc(NC(=O)CSc2nncc(=O)n2N)cc1OC` the inhibition was -9.85%. `CC1CCN(C(=O)c2ccc3c(c2)NC(=O)CN3)CC1` showed an inhibition of -6.93%. For `CC(C)(C)C(=O)CSc1nc2ccccc2o1`, the inhibition was 113% (active). Molecule `Cc1c(C(=O)NC2CCCCC2)oc2ccccc12` has an inhibition of 60.6%. Work on `COc1ccc(-c2nc3ccccc3c(=O)n2CCc2ccc(O)cc2)cc1` yielded an inhibition of 40.9%. In the case of `C/C(=N/Nc1nc(-c2ccccc2)c(CC(=O)O)s1)c1ccccc1`, the inhibition is reported as 68.4% (active). `CCN1C(=O)C(CC(=O)Nc2cc(C)ccc2C)SC1=Nc1ccc(S(N)(=O)=O)cc1` (configuration not stated) showed an inhibition of 28.8%. For `CN(CCOc1ccccc1)C(=O)c1cc(COc2c(F)cccc2F)on1`, the inhibition was 28.4%. In the case of `O=C(O)c1ccccc1C(=O)NC1=NN(c2ccccc2)CC1`, the inhibition is reported as 3.05%. With `CCOC(=O)C1(CCOC)CCN(Cc2ccc(C(=O)OC)cc2)CC1` the inhibition was 74.5% (active). Molecule `COc1ccc(NC(=O)C2CCC(CNC(=O)[C@@H]3Cc4ccccc4CN3)CC2)cc1` (some centres not stated) has an inhibition of 8.69%. `N#Cc1ccccc1S(=O)(=O)N1CCN(C(=O)c2cc(-c3ccccc3)nn2-c2ccccc2)CC1` showed an inhibition of 15.4%. Work on `COc1ccc(Cl)cc1NC(=O)CN(C)C(=O)CCCc1c[nH]c2ccccc12` yielded an inhibition of -2.46%. `COc1ccc(/C=C(\C#N)C(=O)ONC2=NCCCCC2)cc1` showed an inhibition of 20.9%. In the case of `CN1CCN(c2ccc(NC(=O)c3ccccc3)cc2)CC1`, the inhibition is reported as 47.5% (active). In the case of `CCc1nnc(NS(=O)(=O)c2ccc(NC(=S)NC(=O)c3cccs3)cc2)s1`, the inhibition is reported as -15.7%. `O=c1[nH]c(=S)n(C2CC2)c(O)c1/C=N/N1CCOCC1` gave an inhibition of -6.68%. `CC(C)CCn1cnc2c1c(=O)n(CC(=O)NC(N)=O)c(=O)n2Cc1ccccc1` gave an inhibition of 6.66%. Molecule `O=C(Nc1ccncc1)Nc1ccc(F)cc1` has an inhibition of 30.2%. `CC(=O)Oc1cccc(C(=O)Nc2ccccc2NC(=O)c2cccc(OC(C)=O)c2)c1` showed an inhibition of -7.51%. For `COc1ccc(C2CC(c3ccccc3)=NN2C(=O)COC(=O)COc2ccccc2)cc1` (configuration not stated), the inhibition was 30.8%. `CCOc1ccc2[nH]c(=O)c(CN(CCCO)S(=O)(=O)c3ccc(F)cc3)cc2c1` showed an inhibition of -6.85%. Work on `CCN(CC(=O)NCCCN1CCOCC1)S(=O)(=O)c1cc(Cl)ccc1Cl` yielded an inhibition of 10.6%. Molecule `Cc1cc(C)c[n+](-c2nc3ccccc3nc2[N-]S(=O)(=O)c2cccs2)c1` has an inhibition of 1.54%. With `Cc1ccc2c(C)c(C(=O)N3CCC(N4CCC(C(=O)NC5CC5)CC4)CC3)oc2c1` the inhibition was -13.3%. In the case of `Cn1c(=O)c2c(nc(OCc3cccnc3)n2Cc2ccccc2)n(C)c1=O`, the inhibition is reported as 39.2% (active). Molecule `O=C(CCc1ccc(S(=O)(=O)NC2CCCCC2)cc1)NCc1ccccc1` has an inhibition of -10%. With `CCCCc1nc2cc(C(=O)N3CCCCC3CCO)ccc2o1` (configuration not stated) the inhibition was 105% (active). With `O=C1C2C3C=CC(C4CC34)C2C(=O)N1/N=C/c1ccc(-c2ccccc2[N+](=O)[O-])o1` (configuration not stated) the inhibition was 61.9%. For `COc1ccccc1NC(=O)CN(c1ccccc1OC)S(=O)(=O)c1ccccc1`, the inhibition was -1.35%. With `Cc1ccc2nc(N3C(=O)C(O)=C(C(=O)c4ccco4)C3c3cccc(O)c3)sc2c1` (configuration not stated) the inhibition was 71.4% (active).
